# Records with an inconclusive call do not appear. The source holds several records for some structures; these can differ, active in one and inactive in another. Calls of active or inactive are those of the source. The call rests on the fitted dose curve.
# Biological target: Acetylcholinesterase (Homo sapiens) (UniProt P22303)
# Test: Acetylcholinesterase (AChE) small molecule antagonists: colormetric cell-based qHTS assay (AID 1347395); further: nearly all actives have a fitted effect of over 30% in size
# Conditions: SH-SY5Y cells AChE activity, colorimetric (Ellman); series mostly up to 115 µM; activity, negative = inhibition: at the top concentration
# Summary of the method: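 Cells (SH-SY5Y, 2,000 per well) are seeded and left overnight at 37 C. Compound is added for 30 min, then DTNB and acetylthiocholine for a further 90 min at 37 C before absorbance-based thiocholine detection.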
# On the % scale 0 is the no-effect control and ±100 the full control effect; potency means the concentration at half of the fitted maximal effect.
# Chain of Acetylcholinesterase (Homo sapiens) (P22303 whole entry, looked up): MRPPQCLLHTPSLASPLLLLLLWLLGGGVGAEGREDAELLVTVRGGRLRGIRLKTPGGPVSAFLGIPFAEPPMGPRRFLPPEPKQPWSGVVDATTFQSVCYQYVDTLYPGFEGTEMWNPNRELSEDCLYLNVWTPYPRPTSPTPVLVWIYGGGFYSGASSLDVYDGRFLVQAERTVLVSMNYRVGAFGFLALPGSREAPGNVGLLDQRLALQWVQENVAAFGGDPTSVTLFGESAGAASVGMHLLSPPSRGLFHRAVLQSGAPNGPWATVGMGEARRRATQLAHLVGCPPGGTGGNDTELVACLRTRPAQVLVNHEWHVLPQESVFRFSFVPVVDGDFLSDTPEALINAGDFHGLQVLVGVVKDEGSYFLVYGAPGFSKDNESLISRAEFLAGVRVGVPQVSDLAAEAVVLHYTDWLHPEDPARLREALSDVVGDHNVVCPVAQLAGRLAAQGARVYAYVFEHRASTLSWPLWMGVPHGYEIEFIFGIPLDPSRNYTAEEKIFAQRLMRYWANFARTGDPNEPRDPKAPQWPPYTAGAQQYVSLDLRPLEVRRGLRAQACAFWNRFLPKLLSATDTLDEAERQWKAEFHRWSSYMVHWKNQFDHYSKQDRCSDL
SMILES,"activity, negative = inhibition",Potency
CCOC(OCC)OCC,3.89% (inactive),
CC(=O)OC(C)C,,inactive
Cc1c(N)cccc1C(F)(F)F,-1.77% [at 52.9 µM] (inactive),
CCC(C(=O)OCCN(CC)CC)c1ccccc1 (stereo not drawn),-0.878% [at 52.9 µM] (inactive),
Nc1nc2ccc(OC(F)(F)F)cc2s1,1.14% [at 52.9 µM] (inactive),
O=C1Nc2cc(Cl)ccc2Oc2ccccc21,3.19% [at 52.9 µM] (inactive),
Cc1oc(-c2ccccc2)nc1CCOc1cccc2c1ccn2CCC(=O)O,2.52% (inactive),
NC(=O)c1ccccc1N,1.93% (inactive),
CCN1CCCC1=O,,inactive
CCCCCCCCCCOC(C)=O,-0.202% (inactive),
Cc1cc(Cc2ccc(N)c(C)c2)ccc1N,,inactive
c1ccc2[nH]cnc2c1,,inactive
NC(=O)N(O)[C@@H]1C=C[C@H](Oc2cccc(Oc3ccc(F)cc3)c2)C1,0.638% (inactive),
C[C@H](CCC(=O)O)[C@H]1CC[C@H]2[C@@H]3[C@H](O)C[C@@H]4C[C@H](O)CC[C@]4(C)[C@H]3CC[C@]12C,-1.36% (inactive),
O=C(OCC1CCC2OC2C1)C1CCC2OC2C1 (stereo not drawn),,inactive
CC(C)(C)OC=O,1.02% (inactive),
CCCCCCC(C)(C)C(=O)O,-1.65% (inactive),
C=Cc1ccccn1,-0.352% (inactive),
CCOC(=O)/C=C/c1ccccc1,2.93% (inactive),
COc1ccc(OC)c(NC(=O)CC(C)=O)c1,2.88% (inactive),

SMILES,"activity, negative = inhibition",Potency
OCC(O)[C@@H](O)[C@H](O)[C@H](O)CO[C@H]1O[C@H](CO)[C@@H](O)[C@H](O)[C@H]1O (stereo partly drawn),3% (inactive),
c1ccc(Nc2cccc3ccccc23)cc1,,inactive
O=Cc1ccc(Cl)c([N+](=O)[O-])c1,,39.9 µM (active)
C[Si](C)(C)N[Si](C)(C)C,,inactive
O=C=Nc1ccc(Cl)c(Cl)c1,0.457% (inactive),
COc1ccc2c(c1)CCCC2=O,-0.375% [at 52.9 µM] (inactive),
CCOc1ccc(NC(C)=O)cc1N,0% (inactive),
CC(C)NNC(=O)c1ccncc1,2.57% [at 52.9 µM] (inactive),
COC(=O)C(C)O (stereo not drawn),-0.718% (inactive),
C#CC(C)N(C)C(=O)Nc1ccc(Cl)cc1 (stereo not drawn),1.3% (inactive),
C=CCn1c(=O)n([C@@H]2O[C@H](CO)[C@@H](O)[C@H]2O)c2nc(N)[nH]c(=O)c21,-1.01% [at 52.9 µM] (inactive),
CCCCOC(=O)CCS,1.83% (inactive),
CC1(C)O[C@H]2CC(=O)OC[C@]23[C@H]2CC[C@@]4(C)[C@H](c5ccoc5)OC(=O)[C@H]5O[C@]54[C@]2(C)C(=O)C[C@@H]13,-1.09% [at 52.9 µM] (inactive),
COCC(C)OC(C)=O (stereo not drawn),0.337% (inactive),
CC(C)CCO,-0.841% (inactive),
Cc1scc2c1N(C(=O)CN1CCN(C)CC1)c1ccccc1NC2=O,-0.881% [at 52.9 µM] (inactive),
Cc1c(C)c2c(c(C)c1OC(=O)c1cccnc1)CC[C@@](C)(CCC[C@H](C)CCC[C@H](C)CCCC(C)C)O2,0.0153% [at 52.9 µM] (inactive),
NC(=O)NC1NC(=O)NC1=O (stereo not drawn),,inactive
CCCCC(CC)C(=O)OCCOCCOCCOC(=O)C(CC)CCCC (stereo not drawn),,inactive

# Biological target: Acetylcholinesterase (Homo sapiens) (UniProt P22303)
# Test: Acetylcholinesterase (AChE) small molecule antagonists: enzyme-based qHTS assay (AID 1347397); further: nearly all actives have a fitted effect of over 55% in size
# Conditions: Potency: AChE enzyme activity inhibition; outcome: AChE enzyme activity inhibition; series mostly up to 115 µM; activity change, negative = inhibition: at the top concentration
# Summary of the method: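 Colorimetric DTNB read-out of thiocholine released from acetylthiocholine by recombinant human AChE (50 mU/mL as dispensed). Compounds were preincubated 30 min at RT before substrate/DTNB addition, with a 10 min RT reaction.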
SMILES,"activity change, negative = inhibition",Potency
CCOC(OCC)OCC,0.94% (inactive),
CC(=O)OC(C)C,,inactive
Cc1c(N)cccc1C(F)(F)F,0.12% [at 53 µM] (inactive),
CCC(C(=O)OCCN(CC)CC)c1ccccc1 (stereo not drawn),0.459% [at 53 µM] (inactive),
Nc1nc2ccc(OC(F)(F)F)cc2s1,0.293% [at 53 µM] (inactive),
O=C1Nc2cc(Cl)ccc2Oc2ccccc21,0.109% [at 53 µM] (inactive),
Cc1oc(-c2ccccc2)nc1CCOc1cccc2c1ccn2CCC(=O)O,-0.578% (inactive),
NC(=O)c1ccccc1N,0.0033% (inactive),
CCN1CCCC1=O,,inactive
CCCCCCCCCCOC(C)=O,0.205% (inactive),
Cc1cc(Cc2ccc(N)c(C)c2)ccc1N,,inactive
c1ccc2[nH]cnc2c1,,inactive
NC(=O)N(O)[C@@H]1C=C[C@H](Oc2cccc(Oc3ccc(F)cc3)c2)C1,-0.521% (inactive),
C[C@H](CCC(=O)O)[C@H]1CC[C@H]2[C@@H]3[C@H](O)C[C@@H]4C[C@H](O)CC[C@]4(C)[C@H]3CC[C@]12C,-1.23% (inactive),
O=C(OCC1CCC2OC2C1)C1CCC2OC2C1 (stereo not drawn),,inactive
CC(C)(C)OC=O,0.418% (inactive),
CCCCCCC(C)(C)C(=O)O,-0.779% (inactive),
C=Cc1ccccn1,-0.138% (inactive),
CCOC(=O)/C=C/c1ccccc1,-0.138% (inactive),
COc1ccc(OC)c(NC(=O)CC(C)=O)c1,-0.379% (inactive),

SMILES,"activity change, negative = inhibition",Potency
OCC(O)[C@@H](O)[C@H](O)[C@H](O)CO[C@H]1O[C@H](CO)[C@@H](O)[C@H](O)[C@H]1O (stereo partly drawn),1.64% (inactive),
c1ccc(Nc2cccc3ccccc23)cc1,,inactive
O=Cc1ccc(Cl)c([N+](=O)[O-])c1,-11.7% (inactive),
C[Si](C)(C)N[Si](C)(C)C,,3.96 µM (active) and inactive
O=C=Nc1ccc(Cl)c(Cl)c1,-0.733% (inactive),
COc1ccc2c(c1)CCCC2=O,-0.27% [at 53 µM] (inactive),
CCOc1ccc(NC(C)=O)cc1N,1.23% (inactive),
CC(C)NNC(=O)c1ccncc1,2.43% [at 53 µM] (inactive),
COC(=O)C(C)O (stereo not drawn),-3.82% (inactive),
C#CC(C)N(C)C(=O)Nc1ccc(Cl)cc1 (stereo not drawn),0.114% (inactive),
C=CCn1c(=O)n([C@@H]2O[C@H](CO)[C@@H](O)[C@H]2O)c2nc(N)[nH]c(=O)c21,0.405% [at 53 µM] (inactive),
CCCCOC(=O)CCS,0.503% (inactive),
CC1(C)O[C@H]2CC(=O)OC[C@]23[C@H]2CC[C@@]4(C)[C@H](c5ccoc5)OC(=O)[C@H]5O[C@]54[C@]2(C)C(=O)C[C@@H]13,-1.21% [at 53 µM] (inactive),
COCC(C)OC(C)=O (stereo not drawn),0.156% (inactive),
CC(C)CCO,-1.16% (inactive),
Cc1scc2c1N(C(=O)CN1CCN(C)CC1)c1ccccc1NC2=O,0% [at 53 µM] (inactive),
Cc1c(C)c2c(c(C)c1OC(=O)c1cccnc1)CC[C@@](C)(CCC[C@H](C)CCC[C@H](C)CCCC(C)C)O2,0.0073% [at 53 µM] (inactive),
NC(=O)NC1NC(=O)NC1=O (stereo not drawn),,inactive
CCCCC(CC)C(=O)OCCOCCOCCOC(=O)C(CC)CCCC (stereo not drawn),,inactive
